Test results reported in PubChem BioAssay.
Calls of active or inactive are those of the source.

Key:
[1] = binders of probe aFSTL3 on microarray, primary screen, stem cell growth factor project, biochemical, small-molecule microarray, fluorescence 635/667 (AID 1064); conditions: higher = more signal;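 further: measures binding of the biotinylated anti-FSTL3 antibody to printed compounds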
[2] = binders from COS7 lysate, DM2A8 probe, primary screen, torsin A project, cell lysate, small-molecule microarray, fluorescence 635/667 (AID 1065); conditions: higher = more signal, COS7 lysate expressing mutant human TOR1A
[3] = binders of probe aFGF2 on microarray, primary screen, stem cell growth factor project, biochemical, small-molecule microarray, fluorescence 635/667 (AID 1067); conditions: higher = more signal;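 further: measures binding of biotinylated aFGF2 protein to printed compounds on slides; z-score merges feature fluorescence and signal-to-noise across triplicate slides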
[4] = binders of probe aFGF10 on microarray, primary screen, stem cell growth factor project, biochemical, small-molecule microarray, fluorescence 635/667 (AID 1071); conditions: higher = more signal;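 further: score merges 667 nm spot intensity and signal to noise from triplicate slides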
[5] = biological target: Neurogenic locus notch homolog protein 2 (Homo sapiens) (UniProt Q04721); test: Notch2 binders on small-molecule microarrays, primary screen, biochemical, small-molecule microarray, 635 nm fluorescence, stem cell growth factors (AID 1073); conditions: Notch2 binding, higher = more signal
[6] = biological target: Pro-neuregulin-1, membrane-bound isoform (Homo sapiens) (UniProt Q02297); test: NRG1 binders on small-molecule microarrays, primary screen, psychiatric disease protein project, biochemical, small-molecule microarray, fluorescence 635/667 (AID 1075); conditions: NRG1 binding, 635 nm fluorescence, higher = more signal;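 further: score combines 667 nm spot fluorescence with signal to noise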
[7] = tested on: Neuregulin-1 EGF-like domain; test: binders of neuregulin-1 EGF-like domain, primary screen, biochemical, small-molecule microarray, 635 nm fluorescence (AID 1081); conditions: small-molecule microarray binding, higher = more signal;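 further: binding of the protein to compounds printed on small-molecule microarray slides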
[8] = FRG1 promoter luciferase signal modulators, primary screen, FRG1 inhibition for FSHD, cell-based, C2C12 myotubes, firefly/Renilla luciferase, luminescence (AID 1084); conditions: higher = more signal, called active from +8 up or from −8 down
[9] = binders of probe aFST on microarray, primary screen, stem cell growth factor project, biochemical, small-molecule microarray, fluorescence 635/667 (AID 1086); conditions: higher = more signal;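 further: score merges 667 nm fluorescence with signal-to-noise of each printed compound spot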
[10] = binders of probe aHhip on microarray, primary screen, stem cell growth factor project, biochemical, small-molecule microarray, fluorescence 635/667 (AID 1087); conditions: higher = more signal;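 further: score merges spot fluorescence at 667nm with spot signal to noise ratio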

Pro-neuregulin-1, membrane-bound isoform (Homo sapiens), sequence (Q02297 whole entry, looked up, the tested form may be a part, canonical isoform): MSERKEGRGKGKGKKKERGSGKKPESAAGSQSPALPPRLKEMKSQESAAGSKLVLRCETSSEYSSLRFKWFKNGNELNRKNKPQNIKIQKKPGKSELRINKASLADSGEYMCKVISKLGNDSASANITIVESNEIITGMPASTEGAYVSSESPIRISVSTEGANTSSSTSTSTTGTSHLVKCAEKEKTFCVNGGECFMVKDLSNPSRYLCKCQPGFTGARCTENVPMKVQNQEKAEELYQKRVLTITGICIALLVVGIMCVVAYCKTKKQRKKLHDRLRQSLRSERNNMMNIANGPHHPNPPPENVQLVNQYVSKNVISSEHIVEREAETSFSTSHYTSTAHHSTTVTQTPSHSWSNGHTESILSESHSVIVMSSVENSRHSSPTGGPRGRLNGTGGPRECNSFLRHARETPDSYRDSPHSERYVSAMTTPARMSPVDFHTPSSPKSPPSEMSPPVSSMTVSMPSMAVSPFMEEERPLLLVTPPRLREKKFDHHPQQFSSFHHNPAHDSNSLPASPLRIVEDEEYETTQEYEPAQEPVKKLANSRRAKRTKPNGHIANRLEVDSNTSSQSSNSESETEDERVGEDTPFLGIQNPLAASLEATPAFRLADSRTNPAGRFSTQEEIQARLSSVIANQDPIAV
Neurogenic locus notch homolog protein 2 (Homo sapiens), sequence (Q04721 whole entry, looked up, canonical isoform): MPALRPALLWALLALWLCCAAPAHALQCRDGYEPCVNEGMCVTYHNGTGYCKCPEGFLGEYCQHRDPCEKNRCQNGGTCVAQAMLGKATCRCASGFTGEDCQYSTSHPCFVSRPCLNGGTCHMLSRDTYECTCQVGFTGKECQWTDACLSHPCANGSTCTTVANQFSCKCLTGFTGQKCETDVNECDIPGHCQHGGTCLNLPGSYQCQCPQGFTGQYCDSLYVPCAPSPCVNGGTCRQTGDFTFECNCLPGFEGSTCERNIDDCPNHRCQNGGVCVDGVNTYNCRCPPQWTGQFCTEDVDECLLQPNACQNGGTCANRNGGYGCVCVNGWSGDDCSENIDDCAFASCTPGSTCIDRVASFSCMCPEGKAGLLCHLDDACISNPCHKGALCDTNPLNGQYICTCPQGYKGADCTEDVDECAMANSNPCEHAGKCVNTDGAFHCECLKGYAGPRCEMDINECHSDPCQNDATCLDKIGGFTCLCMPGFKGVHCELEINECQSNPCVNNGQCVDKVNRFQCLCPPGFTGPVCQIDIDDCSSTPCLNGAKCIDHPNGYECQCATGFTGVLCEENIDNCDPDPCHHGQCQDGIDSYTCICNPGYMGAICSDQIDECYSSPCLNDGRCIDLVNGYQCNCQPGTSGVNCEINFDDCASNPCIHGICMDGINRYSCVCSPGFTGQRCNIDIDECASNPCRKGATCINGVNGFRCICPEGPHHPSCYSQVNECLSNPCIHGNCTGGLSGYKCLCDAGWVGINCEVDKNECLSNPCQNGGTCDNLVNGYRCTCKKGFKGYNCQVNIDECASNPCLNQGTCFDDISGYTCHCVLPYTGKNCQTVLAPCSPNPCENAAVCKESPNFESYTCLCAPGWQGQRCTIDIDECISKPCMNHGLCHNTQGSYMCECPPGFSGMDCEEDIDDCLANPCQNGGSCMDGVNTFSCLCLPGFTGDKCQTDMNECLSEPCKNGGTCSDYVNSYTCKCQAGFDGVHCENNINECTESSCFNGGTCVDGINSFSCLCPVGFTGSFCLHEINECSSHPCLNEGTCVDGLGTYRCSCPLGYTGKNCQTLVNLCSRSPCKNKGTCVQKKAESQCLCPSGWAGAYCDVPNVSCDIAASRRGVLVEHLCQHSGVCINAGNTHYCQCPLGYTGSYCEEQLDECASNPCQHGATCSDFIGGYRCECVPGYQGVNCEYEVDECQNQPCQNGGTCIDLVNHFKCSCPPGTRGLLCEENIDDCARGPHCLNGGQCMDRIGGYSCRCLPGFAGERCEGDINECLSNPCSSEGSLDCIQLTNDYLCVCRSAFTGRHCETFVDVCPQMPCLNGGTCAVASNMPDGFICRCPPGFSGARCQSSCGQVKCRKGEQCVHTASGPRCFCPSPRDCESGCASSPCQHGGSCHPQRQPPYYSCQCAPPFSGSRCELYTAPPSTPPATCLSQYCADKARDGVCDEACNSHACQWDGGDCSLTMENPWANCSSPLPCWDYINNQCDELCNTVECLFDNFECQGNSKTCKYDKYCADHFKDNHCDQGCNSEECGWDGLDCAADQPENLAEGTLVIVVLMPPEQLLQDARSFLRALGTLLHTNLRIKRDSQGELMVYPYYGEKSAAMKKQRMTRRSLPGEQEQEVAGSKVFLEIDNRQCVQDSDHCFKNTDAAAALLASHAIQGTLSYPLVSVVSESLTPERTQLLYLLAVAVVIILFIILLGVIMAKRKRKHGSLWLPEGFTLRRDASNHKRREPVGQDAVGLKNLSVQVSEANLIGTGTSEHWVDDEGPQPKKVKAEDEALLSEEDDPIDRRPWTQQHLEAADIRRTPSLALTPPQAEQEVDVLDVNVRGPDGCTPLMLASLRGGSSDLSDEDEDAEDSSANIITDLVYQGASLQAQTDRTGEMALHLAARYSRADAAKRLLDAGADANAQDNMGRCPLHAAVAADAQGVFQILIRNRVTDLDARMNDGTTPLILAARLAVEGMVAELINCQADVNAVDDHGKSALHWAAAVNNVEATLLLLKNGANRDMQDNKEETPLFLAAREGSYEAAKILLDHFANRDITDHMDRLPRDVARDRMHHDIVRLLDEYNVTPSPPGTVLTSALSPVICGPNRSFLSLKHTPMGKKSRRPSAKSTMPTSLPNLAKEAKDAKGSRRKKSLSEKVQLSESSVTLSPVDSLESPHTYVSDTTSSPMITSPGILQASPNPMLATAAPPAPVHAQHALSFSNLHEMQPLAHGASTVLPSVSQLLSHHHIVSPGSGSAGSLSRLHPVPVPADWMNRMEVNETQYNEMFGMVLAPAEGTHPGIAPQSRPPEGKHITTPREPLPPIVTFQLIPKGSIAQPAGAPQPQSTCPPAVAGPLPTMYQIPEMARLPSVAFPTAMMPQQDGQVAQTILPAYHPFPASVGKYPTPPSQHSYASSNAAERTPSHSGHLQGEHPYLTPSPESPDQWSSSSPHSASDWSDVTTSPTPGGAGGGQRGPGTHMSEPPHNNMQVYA

Row | Structure (SMILES) | composite z-score [1] | composite z-score [2] | composite z-score [3] | composite z-score [4] | composite z-score [5] | composite z-score [6] | composite z-score [7] | z-score [8] | composite z-score [9] | composite z-score [10]
1 | CC(=O)NCCCC[C@@H]1NC(=O)[C@H]2C[C@@H](C(=O)NCCCCCNC(=O)CS)[C@@H](c3ccc(O)cc3)N2C1=O | 0.894 | 0.122 | -0.0358 | -0.0035 | -0.886 | 0.0616 | 1.34 | 0.515 (inactive) | -0.226 | -0.175
2 | Cc1ccc(S[C@]2(C(=O)NCC(C)C)CC(=O)N(Cc3cc(C(F)(F)F)cc(C(F)(F)F)c3)[C@@H]2c2ccc(CO)cc2)cc1 | 0.436 | -0.455 | 0.047 | -0.272 | -0.598 | 0.884 | 1.44 | -0.775 (inactive) | 0.0031 | 0.0749
3 | CC(C)(C)OC(=O)CC[C@]1(C(=O)NCCN2CCOCC2)COC(c2ccc(OCCCO)cc2)=N1 | -0.254 | 0.883 | 0.0569 | 0.691 | 0.361 | 1.33 | 1.41 | -0.783 (inactive) | 0.519 | 0.0623
4 | O=C1O[C@H](c2ccccc2)[C@H](c2ccccc2)N2[C@H]1[C@@H](C(=O)NC[C@H](O)c1ccccc1)[C@]1(C(=O)Nc3ccc(C#CC4=CCCCC4)cc31)[C@H]2c1ccccc1OCCO | 0.185 | 0.463 | 0.0637 | 0.496 | 0.908 | 0.298 | 1.07 | -0.341 (inactive) | 0.599 | -0.0645
5 | CCOC(=O)C1=CC[C@@H](c2ccc(C(F)(F)F)cc2)N(S(=O)(=O)c2ccc(C)cc2)[C@H]1c1ccccc1 | 0.371 | 1.4 | 0.0917 | 0.599 | 1.38 | 1.3 | 1.25 | -0.364 (inactive) | 1.04 | -0.0296
6 | COc1ccc([Si](C)(C)[C@@H]2[C@@H](CCn3cc(CCO)nn3)O[C@]3(C(=O)N(Cc4cccc(N5C(=O)c6cccc7cccc5c67)c4)c4ccccc43)[C@H]2C)cc1 | -0.429 | -0.179 | -0.103 | 0.359 | 0.275 | 0.98 | 1.04 | -1.56 (inactive) | 0.525 | -0.189
7 | CO[C@H]1O[C@H](CO)[C@@H](OC(=O)Nc2cccc(F)c2)[C@H](OC(=O)Nc2ccccc2)[C@H]1OC(=O)Nc1ccccc1 | -0.246 | 1.35 | 0.0664 | 0.466 | 1.07 | 0.981 | 1.36 | 0.746 (inactive) | 0.724 | -0.191
8 | COCCCNC(=O)[C@@]1(CCS(=O)(=O)c2ccccc2)N=C(c2ccc(OCCCO)cc2)O[C@H]1c1ccccc1N=[N+]=[N-] | 0.205 | 2.1 | 0.137 | 1.17 | 1.48 | 1.7 | 1.23 | 1.72 (inactive) | 1.63 | -0.0645
9 | COc1ccc(C(=O)Nc2cccc(CN3C(=O)[C@]4(O[C@H](CCn5cc(CCO)nn5)[C@@H]([Si](C)(C)c5ccc(OC)cc5)[C@@H]4C)c4ccccc43)c2)cc1 | 0.287 | -0.161 | -0.116 | -0.13 | 0.91 | 0.654 | 1.04 | -2.91 (inactive) | 0.372 | -0.137
10 | C=C(CCCC)C(=O)CC[C@H](OC(=O)c1cccnc1)c1ccc(OCCO)cc1 | 0.242 | 1.4 | -0.116 | 0.149 | -0.65 | 0.766 | 0.761 | -0.916 (inactive) | -0.0065 | -0.0994
11 | O=C(NC1CC1)[C@@H]1c2ccccc2C(=O)N(Cc2cc(F)cc(C(F)(F)F)c2)[C@H]1c1ccc(CO)cc1 | 0.388 | 0.195 | -0.172 | 0.327 | -0.697 | -0.13 | 1.04 | -0.594 (inactive) | 0.254 | -0.194
12 | CN(C)CCCCNC(=O)[C@@H]1C[C@@H]2C(=O)N[C@@H](CCCCN)C(=O)N2[C@@H]1c1ccc(O)cc1 | 0.597 | 0.034 | -0.145 | -0.146 | 0.471 | 0.707 | 1.13 | -0.778 (inactive) | 0.214 | 0.151
13 | COCCOC(=O)N1C(=O)[C@@]2(c3cc(C#CCCO)ccc31)[C@H](c1ccc(OCCO)cc1)N1[C@H](c3ccccc3)[C@H](c3ccccc3)OC(=O)[C@H]1[C@@H]2C(N)=O | -0.139 | 0.947 | -0.0182 | 0.916 | 1.16 | 0.741 | 1.23 | -0.485 (inactive) | 0.177 | -0.239
14 | CC(CO)N1C(=O)[C@@H]2C3C(=O)OCCC/C=C\[C@H]3OC23C=CCN(CCN2CCOCC2)C(=O)[C@@H]13 (stereo not given in full) | -0.547 | 0.163 | -0.139 | 0.38 | -0.59 | -0.31 | 0.47 | -0.55 (inactive) | -0.28 | -0.212
15 | COCCCNC(=O)[C@@H]1c2ccccc2C(=O)N(Cc2ccccc2OC)[C@H]1c1ccc(CO)cc1 | -0.169 | 0.64 | -0.0021 | 0.584 | 0.239 | 1.8 | 1.34 | -1.57 (inactive) | -0.0311 | -0.0645
16 | CC(C)(C)OC(=O)CC[C@]1(C(N)=O)N=C(c2ccc(OCCCO)cc2)O[C@H]1c1ccccc1 | 1.05 | 1.16 | 0.0466 | 0.27 | 1.53 | 2.53 | 1.07 | -0.578 (inactive) | 0.994 | 0.294
